# In the supplement of paper PMC11417369:
# ± gives the standard deviation of the averaged measurements. Over roughly 25,000 sequences, “ln(normalized median fluorescence intensity)” has its median near 8.9; the highest 2% begin near 10. Only a selection was taken, and the highest values are over-represented in it overall.
# Test system: PfAP2-LT AP2 domain (GST-tagged)
# Experiment: gcPBM binding intensity (ln(normalized median fluorescence intensity)); higher = stronger DNA binding
# Outline: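 Probes on an Agilent 4 × 180k array were primer-extended, double-stranded and 36 bp long, taken from intergenic genomic regions, with negative controls added. GST-tagged P. falciparum DNA-binding domains from E. coli, about 25 μg on average, were applied to the array for 1 h in 1× PBS containing 1% milk, 0.2 mg/ml BSA, 0.5% salmon testes DNA and 0.03% Triton X-100. Binding intensity, obtained after Alexa488 anti-GST antibody detection and a 488 nm scan, is the highest Masliner-normalised natural-log median intensity across replicate spots of either probe orientation.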
row,Sequence,gcPBM binding intensity (ln)
1,ACGATGTTCATCACTACACACACAAAGAAATATATA [CACACA_site8859],9.26 ± 0.37
2,GGAAAAACCATTCGCACACACACATAATATATAATA [CACACA_site1424],9.71 ± 0.31
3,TTATTTAAAATTTTTATGCGTATATATATAGGAACA [CACACA_negctrl_site388],8.35 ± 0.39
4,ATAAAAATTTAAAAAGAACACACGAAAGAAGGACTT [CACACA_site3929],9.01 ± 0.53
5,ATAACAATTATTTGTCGACACACGTATATGTTATTT [CACACA_site1766],9.41 ± 0.38
6,AAAAGATAAAATTATGCACACATACGAATAATTTTA [CACACA_site8497],8.92 ± 0.48
7,CAAGCACCCAGACACACACACACACCCACACCCACA [CACACA_site369],10.1 ± 0.47
8,GGTACATACAGACACACACACAAAAAAAAAAAAATA [CACACA_site6844],9.81 ± 0.64
9,ATAATTAACAAATACACACACACACGCCCACAAAAA [CACACA_site6389],10 ± 0.11
10,AAATGGGCTTATTTATGTACTTAAATATATCTACCC [XGTACX_site3823],8.85 ± 0.61
11,TAATGAAGATATATAACACACAAAAGTTATAAATAT [CACACA_site6678],8.97 ± 0.43
12,AAAAAAAAAAAAAACACACATACATACATACATATA [CACACA_site4121],9.13 ± 0.38
13,AATAATATATTTAGGGGTACATAATAATATATTTTA [XGTACX_site8366],8.66 ± 0.3
14,ATAATTAAAATGCTCACACACATAAAAAAAAATTAA [CACACA_site2149],8.94 ± 0.46
15,ATTATATTTATGTTGGTGCATTATACATGAAATTTA,8.68 ± 0.4
16,CAGTGCCAAATTAGCACACACATATATACATGAATT [CACACA_site2814],9.3 ± 0.38
17,CCCACAAAGGAATATACACACATATATATATATATA [CACACA_site4091],9.95 ± 0.18
18,TAAATTTTTATTTGTAGTACTATATATATATATATA [XGTACX_site1026],8.9 ± 0.12
19,CCATAAAAAGGATACACACACACACCCACATATATA [CACACA_site903],10.1 ± 0.32

row,Sequence,gcPBM binding intensity (ln)
1,AGCACCCACCAACACACACACACACCCACCCACCCA [CACACA_site8011],10.3 ± 0.11
2,CACAGACACGGACACACACACACAAAAAAAAAAAGA [CACACA_site4436],10.1 ± 0.55
3,GTATATTTAAATAAAAGTACGTAAAGATATATTTAA [XGTACX_site8087],8.86 ± 0.57
4,ACCATATAAATAAACACACACACACCGATATATATA [CACACA_site5310],10.09 ± 0.085
5,CATACATACAAACACACACACACACCCATATATATA [CACACA_site2918],10.1 ± 0.31
6,TACAATCTTTCATTATGTACTTAACATTTTTTCTGT [XGTACX_site8752],8.85 ± 0.52
7,AATGATCATATATACACACACACAAAAAAAAAAAAA [CACACA_site4009],9.6 ± 0.45
8,AGGAAATGTTTATATACATGCATAATTAAATATAAT [TGCATGCA_site672],8.74 ± 0.46
9,GTTTTGTACATATTCTCACACATATAAAAATACCCA [CACACA_site4446],8.77 ± 0.42
10,TACAAACACCCATATACACACAAAAAAAAAATAAAA [CACACA_site5421],9.24 ± 0.49
11,AGTATACATATATATACACACACACCGATATATATA [CACACA_site8357],9.74 ± 0.23
12,ATAAAAAAAAGACACACACACATATATATATATATA [CACACA_site3073],10.2 ± 0.18
13,GTTCATAAATTAAACACACACACACGGCTGGATACC [CACACA_site7545],9.79 ± 0.26
14,ACCTATTTCAAACACACACACACACCCACAAACATA [CACACA_site977],10.1 ± 0.33
15,CTATAAAAATATAATTGTACAAATTTTTATATCTTA [XGTACX_site7722],8.35 ± 0.45
16,TGTAATAAATAGTACACACACACATATTTATATATC [CACACA_site6770],9.72 ± 0.23
17,CATATAAATAAACACACACACACATATATATATATA [CACACA_site5309],10.06 ± 0.064
18,AACCTATCTATAGGAACAATATATATATATATAATT [CACACA_negctrl_site1707],8.98 ± 0.33
19,AAAAAAAAAAAATACACACAAACACAAATTAAATAA [CACACA_site3809],9.32 ± 0.32

row,Sequence,gcPBM binding intensity (ln)
1,AAAAAAAAAAGACACACACACACACGGAGATATATA [CACACA_site6216],10.4 ± 0.19
2,AATTTGATTATAAATTGTACATATATATATTAAAAG [XGTACX_site5461],8.66 ± 0.35
3,GATGCACTTTAAAAATGTACTTATACCTTTAATTGT [XGTACX_site6395],8.76 ± 0.41
4,CCTGAACACATACATACACACACACTAATAAAAAAA [CACACA_site8023],9.69 ± 0.46
5,ATTTTCTATATCTTTCAACACACAAATTTTTTTTTC [CACACA_site7918],8.85 ± 0.45
6,AAACGTGCGTATATGTGTACGCATATATATATATAT [XGTACX_site5252],10.2 ± 0.34
7,TTCTGAACAAAATTATATATTTATTTTTATTTTCAT [CACACA_negctrl_site422],8.48 ± 0.5
8,TGTACCTTATTAATATATTTAACTCGCCTTATATAC [XGTACX_negctrl_site289],8.96 ± 0.36
9,TTATTATTCCCTCATTTTGTTACCATTATTTCAATT [CACACA_negctrl_site1023],8.88 ± 0.54
10,AAGGATATAACATACACACACACACGGATATAAATA [CACACA_site7867],10.2 ± 0.37
11,CTTACCAAAAAACACACACACACAAAATATATAAAT [CACACA_site1870],10.1 ± 0.24
12,AAAAAAAACGCACATACACACACACCCATATATATA [CACACA_site9118],10.13 ± 0.028
13,AATACATATAAAAGTACACACACACCCATATATATA [CACACA_site8220],9.97 ± 0.13
14,TACCTATACAGACACACACACACACGCCCACAAAAA [CACACA_site6375],10.2 ± 0.37
15,AATGTAGGTTTATTTACACACAAATATAGATATATA [CACACA_site6825],8.96 ± 0.4
16,TGGGAAGGGTGGGAAACTTTATCAAAAACTTATTAC [GTGCAC_negctrl_site16],8.98 ± 0.24
17,AAGAACAGAACGTACACACACATATATATATATATA [CACACA_site3457],10.2 ± 0.28
18,AATATATATATATATATATATTTTTGTTAGAATATG [XGTACX_negctrl_site58],8.95 ± 0.32
19,CATACATACAGACACACACACATATTTATATTTATA [CACACA_site6172],9.9 ± 0.41
